Hits are enriched below; roughly 1.2% of the tested compounds scored in any of these assays.
pCIP destab = compounds decreasing mouse p/CIP protein stability. F442A p/CIP-EGFP cells, EGFP fluorescence, 16 h. 290,000 compounds, 0.01% hits. decrease of EGFP signal, % at 10 µM;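 active = EGFP signal decrease of at least 30% at 10 µM or well 3 SD below plate mean, unless failing retest; inactive = the rest, including hits failing retest or dose response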
GPR7 antagonist = human neuropeptides B/W receptor 1 antagonism | P48145 | GPR7-expressing cells, fluorescence antagonist assay | inhibition, % at 4.4 µM | 290,000 compounds, 1.1% hits | AID 1861; in the data active = inhibition above about 16%, passing the limit was not always enough;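 also: cells stimulated with the agonist NPW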
VLA-4 inh = inhibition in a human VLA-4 binding assay; P13612; VLA-4 expressing cells, ligand binding flow cytometry; inhibition, % (about 7 µM as worked out from the volumes in the protocol); 330,000 compounds, 0.2% hits; in the data active = inhibition above about 50%
GASC-1 inh = inhibitors of human GASC-1 (JMJD2C) demethylase; Q9H3R0; GST-JMJD2C(1-420) H3K9me3 demethylation, DELFIA europium; inhibition, % at 2.35 µM; 330,000 compounds, 0.069% hits; AID 2099;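 active = more than half of a compound's replicate wells show inhibition beyond 50%, single wells judged on their own value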;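 also: signal counts dimethyl H3K9 product captured on neutravidin plate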
Target sequence (Q9H3R0 1-420 limits assumed): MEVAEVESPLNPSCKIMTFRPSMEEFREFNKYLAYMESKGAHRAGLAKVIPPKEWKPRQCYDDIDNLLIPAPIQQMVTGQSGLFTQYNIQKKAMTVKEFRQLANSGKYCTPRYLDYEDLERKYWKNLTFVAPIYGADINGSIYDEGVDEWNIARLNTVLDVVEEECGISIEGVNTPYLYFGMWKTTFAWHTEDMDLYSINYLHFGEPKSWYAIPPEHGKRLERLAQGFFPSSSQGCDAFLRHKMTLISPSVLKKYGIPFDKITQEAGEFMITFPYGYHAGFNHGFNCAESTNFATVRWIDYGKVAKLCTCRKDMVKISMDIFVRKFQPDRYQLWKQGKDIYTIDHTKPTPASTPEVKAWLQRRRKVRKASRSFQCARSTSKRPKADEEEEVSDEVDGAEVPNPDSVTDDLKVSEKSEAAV
GPR7 antag cf = confirmation of human GPR7 antagonists; shares compounds with GPR7 antagonist; GPR7-expressing cells, calcium fluorescence antagonist mode; inhibition, % at 4.4 µM; 2,400 compounds, 52% hits; AID 1952; in the data active = inhibition above about 24%;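 also: stimulated with the GPR7 agonist NPW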
MCHR1 antag = antagonizes human MCHR1, a GPR7 antagonist counter-screen; 2,400 compounds, 62% hits; MCHR1-expressing cells, fluorescence antagonist assay; shares compounds with GPR7 antagonist; inhibition, % at 4.4 µM; in the data active = inhibition above about 22%
Of the large screens only hits and unclear results are named; the others gave an inactive call (follow-up assays come after a bar, where shown).

CC(=O)c1ccc(S(=O)(=O)N2CCN(C(=O)CSc3ccc(C)c(C)c3)CC2)cc1	GPR7 antagonist 35 | GPR7 antag cf inactive | MCHR1 antag inactive
c1ccc(N/N=C(\Cc2nc3ccccc3[nH]2)c2ccccc2)cc1	none
COc1cccc(-c2nnc(SCC(=O)NCc3ccc4c(c3)OCO4)n2Cc2ccco2)c1	GPR7 antagonist 25 | GPR7 antag cf inactive | MCHR1 antag inactive
COc1c(Br)cc(Br)cc1/C=N/n1c(C)nnc1C	GPR7 antagonist 27 | GPR7 antag cf inactive | MCHR1 antag inactive
COc1ccccc1-n1c(SCC(N)=O)nnc1-c1ccc(S(=O)(=O)N2CCCCC2)cc1	GPR7 antagonist 39 | GPR7 antag cf 42 | MCHR1 antag inactive
COc1ccc(C(=O)C2CCCN(Cc3c(F)ccc(F)c3F)C2)c(OC)c1 (stereo not drawn)	none
COc1ccc(C(=O)COC(=O)c2cc(=O)[nH]c3ccccc23)c(OC)c1	none (no result: pCIP destab, GPR7 antagonist)
COc1cc(CN2CCC(CO)(Cc3cccc(C(F)(F)F)c3)CC2)ccc1F	GPR7 antagonist 34 | GPR7 antag cf inactive | MCHR1 antag 44
COc1ccccc1-c1noc(CCC(=O)Nc2cc(C(F)(F)F)ccc2Cl)n1	GPR7 antagonist 23 | GPR7 antag cf inactive | MCHR1 antag 32
O=C(c1nnsc1S(=O)c1ccc(Cl)cc1)N1CCOCC1 (stereo not drawn)	GPR7 antagonist 25 (no result: VLA-4 inh) | GPR7 antag cf 37 | MCHR1 antag 92
CC1(C)[C@H]2CC=C(CN3CCC(N4CCC(C(=O)N5CCCC5)CC4)CC3)[C@@H]1C2	none
COc1ccc(C2=NOC(COc3ccc4c(C)cc(=O)oc4c3)C2)c(OC)c1 (stereo not drawn)	GPR7 antagonist 22 | GPR7 antag cf 34 | MCHR1 antag 34
FC(F)Sc1ccc(N=C2NN=C(c3ccc4c(c3)OCCO4)CS2)cc1	none
Cc1c(N=C2SCC(=O)N2/N=C/c2ccccc2)c(=O)n(-c2ccccc2)n1C	none
CCN(CC)c1ccc(CN(C(=O)c2cccs2)C2CCS(=O)(=O)C2)cc1 (stereo not drawn)	none
Cc1ccc(CSCCNC(=O)CSCc2ccc([N+](=O)[O-])cc2)cc1	GPR7 antagonist 27 | GPR7 antag cf 49 | MCHR1 antag 45
COc1ccc(CNC(=O)C2CCCN(S(=O)(=O)c3cnc[nH]3)C2)cc1 (stereo not drawn)	GPR7 antagonist 29 | GPR7 antag cf inactive | MCHR1 antag inactive
CCCN1C(=O)C(=O)c2cc(C)ccc21	none (no result: pCIP destab, GPR7 antagonist)
CCOC(=O)N1CCN(C(=O)c2ccc3c(=O)n(CCc4ccccc4)c(=O)[nH]c3c2)CC1	none
C=CCN1C(=O)S/C(=C/c2ccc(Sc3nc4ccccc4[nH]3)o2)C1=O	GPR7 antagonist 54 | GPR7 antag cf 37 | MCHR1 antag 75
O=C(CCN1CCN(c2ccc([N+](=O)[O-])cc2)CC1)c1ccc(Cl)cc1	GPR7 antagonist 41.1 | GPR7 antag cf 52.3 | MCHR1 antag 64.8
O=C(O)c1sccc1Oc1ccc(NS(=O)(=O)c2ccccc2)cc1	none
O=C(COc1cccc(NC(=O)c2cccc([N+](=O)[O-])c2)c1)c1ccc(F)cc1	GPR7 antagonist 29.1 | GPR7 antag cf 35.3 | MCHR1 antag 69.9
O=C(c1ccccc1)N(Cc1cccc(Br)c1)C1CCS(=O)(=O)C1 (stereo not drawn)	GPR7 antagonist 35 | GPR7 antag cf inactive | MCHR1 antag inactive
CCNC(=S)N(CCc1c(C)[nH]c2ccc(Cl)cc12)Cc1ccco1	GPR7 antagonist 24 | GPR7 antag cf inactive | MCHR1 antag 76
CCC(C)(C(=O)NC1CCCC1)N(Cc1cccs1)C(C)=O (stereo not drawn)	none
COc1cc(/C=C(\C#N)C(=O)Nc2ccc(C(=O)O)cc2)ccc1OC(=O)c1cccc(F)c1	GPR7 antagonist 31 | GPR7 antag cf 34 | MCHR1 antag inactive
Cc1nc2cc(NC(=O)N(C)c3ccc4ccccc4c3)ccc2o1	GPR7 antagonist 32 (no result: GASC-1 inh) | GPR7 antag cf inactive | MCHR1 antag 26
COc1ccc(N(CC(=O)Nc2cc([N+](=O)[O-])ccc2C)S(C)(=O)=O)cc1OC	none
CCc1ccc(/C=C2/Sc3ccccc3N(CC(=O)NCCCN3CCOCC3)C2=O)cc1	GPR7 antagonist 25 | GPR7 antag cf inactive | MCHR1 antag inactive
COC(=O)c1ccc(-c2ncc[nH]2)cc1	none
CC1(C)Cc2ccccc2C(COc2ccccc2)=N1	GPR7 antagonist 25.6 | GPR7 antag cf inactive | MCHR1 antag inactive
Cc1ccc(NC(=O)NCCN2CCCCC2)cc1	none
Cn1c(N)c(C#N)c2c(c1=S)COC(C)(C)C2	none
COc1ccc(Br)cc1CSC(=N)N	none
O=C(Nc1cccc(F)c1)Nc1cccc(Cl)c1	GPR7 antagonist 34 | GPR7 antag cf 40 | MCHR1 antag 55
Cc1cc(SCc2cccc([N+](=O)[O-])c2)nc(=O)[nH]1	none
CN(C)CCNC(=O)c1cc2c(s1)-c1ccc(Cl)cc1SC2	GPR7 antagonist 69 | GPR7 antag cf 93 | MCHR1 antag 93
O=C(COC(=O)c1ccccc1NCCO)NCC1CCCCC1	none (no result: pCIP destab, GPR7 antagonist)
Cc1ccccc1OCCNc1cc(N2CC(C)NC(C)C2)ccc1[N+](=O)[O-] (stereo not drawn)	GPR7 antagonist 39 | GPR7 antag cf 53 | MCHR1 antag 67
CCOC(=O)c1c(-c2ccc(-c3ccccc3)cc2)csc1NC(=O)CNCCN(C)C	GPR7 antagonist 33.9 | GPR7 antag cf 59.8 | MCHR1 antag 75.0
COc1ccc(CN2CCc3c([nH]c4ccccc34)C2)cc1Br	GPR7 antagonist 42 | GPR7 antag cf 52 | MCHR1 antag 38
Cn1cnnc1SCC(=O)NC1CCCN(Cc2ccccc2F)C1 (stereo not drawn)	none
CCOC(=O)C(C)Sc1ncnc2c1nnn2-c1ccc(F)cc1 (stereo not drawn)	GPR7 antagonist 44 | GPR7 antag cf 38 | MCHR1 antag 44
O=C(Cn1nc([N+](=O)[O-])nc1Br)NC(c1ccccc1)c1ccccc1	GPR7 antagonist 34.3 | GPR7 antag cf inactive | MCHR1 antag inactive
COc1ccc(OC)c(NC(=O)COC(=O)CCCN2C(=O)c3ccccc3C2=O)c1	none
O=S(=O)(Nc1ccc(S(=O)(=O)N2CCCC2)cc1)c1ccc(F)cc1F	none (no result: pCIP destab, GPR7 antagonist)
COc1ccc(CN2CCN(CC(O)Cn3c4ccccc4c4ccccc43)CC2)cc1 (stereo not drawn)	GPR7 antagonist 23 | GPR7 antag cf 47 | MCHR1 antag 68
CCOc1ccccc1CNC(=O)c1cc2oc3ccccc3c2n1C	none

Screening data as filed in PubChem BioAssay.
